Screens deposited in PubChem BioAssay by Paczesny and Yang Labs, IUPUI and University of Michigan.
This excerpt belongs to a sample that is enriched for hits.
ST2 IL33 inh: inhibitors of human ST2 (IL1RL1) binding to IL-33, primary screen, biochemical, AlphaLISA; inhibition, % for hits at 17 µM; AID 1259354, 2018; 2.3% of 78,000 active; AlphaLISA ST2-Fc/biotin-IL-33 interaction, 1 h; Interleukin-1 receptor-like 1 (Homo sapiens), Q01638; in the data active = inhibition above about 30%
Target sequence (Q01638 whole entry, looked up): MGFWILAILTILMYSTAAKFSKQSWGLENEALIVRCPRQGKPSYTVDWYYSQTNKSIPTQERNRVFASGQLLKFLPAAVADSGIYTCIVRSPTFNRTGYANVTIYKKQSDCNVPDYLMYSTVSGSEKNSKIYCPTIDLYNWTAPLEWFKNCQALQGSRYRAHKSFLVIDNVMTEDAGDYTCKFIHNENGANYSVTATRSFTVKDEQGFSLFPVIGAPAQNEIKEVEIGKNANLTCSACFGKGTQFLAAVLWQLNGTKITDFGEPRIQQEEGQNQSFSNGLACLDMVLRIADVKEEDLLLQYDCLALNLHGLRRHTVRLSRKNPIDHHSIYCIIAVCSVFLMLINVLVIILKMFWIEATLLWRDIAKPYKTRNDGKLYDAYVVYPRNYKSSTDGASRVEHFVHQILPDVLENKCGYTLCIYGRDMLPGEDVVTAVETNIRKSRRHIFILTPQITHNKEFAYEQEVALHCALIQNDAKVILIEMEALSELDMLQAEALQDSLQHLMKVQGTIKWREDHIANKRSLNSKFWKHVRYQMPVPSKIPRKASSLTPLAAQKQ
Active calls of the source: *; i = inactive.

SMILES	ST2 IL33 inh
CC(c1ccccc1)n1cnc2c(cnn2-c2ccccc2)c1=O (stereo not drawn)	i
CN(CC(=O)c1ccc(O)cc1)C(=O)c1cccc2cnccc12	i
Cc1cc(C(=O)N2CCCC3(CCN(C)C3)C2)n[nH]1 (stereo not drawn)	i
CCNC(=O)O[C@@H]1CO[C@H]2[C@@H]1OC[C@@H]2NC(=O)Nc1cccc(C(F)(F)F)c1	i
CCOc1ccccc1NC(=O)C(NS(=O)(=O)c1ccc2c(c1)oc(=O)n2C)C(C)C (stereo not drawn)	i
CC1CCc2c(sc(N=Cc3cccnc3)c2C#N)C1 (stereo not drawn)	30%*
CCOC(=O)c1c(C)n(C)c2ccc(OC(=O)COc3ccccc3)cc12	i
O=C(CN1CCN(Cc2ccccc2F)C1=O)NC1CCCCCC1	i
COc1ccc(CC(=O)Nc2nccs2)cc1	i
Cc1ccc2nc(-c3cccc(N=Cc4cccc([N+](=O)[O-])c4O)c3)oc2c1	i
CNC(=O)CC(C)N(C)C(=O)c1cccc2c3c([nH]c12)CCCC3 (stereo not drawn)	i
CC12CCC3C1C(c1c(cc(O)c(C(=O)c4ccccc4)c1O)O2)C3(C)C (stereo not drawn)	31%*
Cc1ccc(-c2csc(/C(C#N)=C/c3ccc(Br)o3)n2)c(C)c1	60%*
O=[N+]([O-])C=C(c1ccccc1)c1ccccc1	39%*
Cc1cc(C)n(-c2ccccc2)n1	i
COc1ccccc1N1CCN([C@@H]2[C@H](O)[C@H](CO)O[C@@H]2CNS(=O)(=O)c2cccs2)CC1	i
Cc1ccc(NC(=O)c2cnccn2)c(Br)c1	39%*
CN1Cc2[nH]cnc2C[C@H]1C(=O)NCc1ccco1	i
O=C(O)CCC(=O)Nc1ccc(I)cc1	i
COc1cc2c(=O)c(-c3ccc4c(c3)OCO4)coc2cc1O[C@@H]1O[C@H](CO[C@H]2OC[C@](O)(CO)[C@H]2O)[C@@H](O)[C@H](O)[C@H]1O	i
COc1ccc(OCc2nc(C#N)c(NCCN3CCOCC3)o2)cc1	i
CCc1ccccc1NC(=O)CN1CCN(Cc2cccc(Cl)c2)S1(=O)=O	i
CCC(C(=O)Nc1cccc(C)n1)c1ccccc1 (stereo not drawn)	i
NC(=O)CSc1nc2c([nH]c3ccccc32)c(=O)n1-c1ccc(Cl)cc1	i
Cc1ccccc1C(=O)N1CCN(c2ccc([N+](=O)[O-])c(NCCc3ccccc3)c2)CC1	i
SMILES	ST2 IL33 inh
Cc1ccc(S(=O)(=O)N2CCN(c3nc(-c4ccc(C)o4)cs3)CC2)cc1	37%*
Cc1ccc(C)c(-c2csc(Nc3ccc(F)cc3)n2)c1	i
CC1(C)CC1(CNC1CCSCC1)c1ccccc1 (stereo not drawn)	i
O=C(NCC1CCCN(S(=O)(=O)c2ccc(F)c(Cl)c2)C1)c1cccnc1 (stereo not drawn)	i
CCC1CN(C(=O)COc2cccnc2)CCC(=O)N1Cc1ccccc1 (stereo not drawn)	i
COc1ccc(N=Cc2c(O)n(-c3ccccc3OC)c(=O)c3ccccc23)c(OC)c1	31%*
Cc1cc(NC(=O)c2cccc(Cl)c2)cc(C)c1O	i
COc1cc(CN2CCN(c3ccc([N+](=O)[O-])cc3)CC2)ccc1O	i
COCCNC(=S)N[C@H]1C[C@H]2C(=O)NC[C@@H](CCC(=O)N3CCN(c4ccccc4)CC3)N2C1	i
COc1ccccc1C(=O)Nc1cccc(OCc2cc(=O)n3ccc(C)cc3n2)c1	i
NC1=NN(c2ccccc2)CC1	40%*
O=C(NCc1ccco1)c1noc2c1CCc1ccccc1-2	i
O=[N+]([O-])c1ccc(N2CCN(c3ccccc3)CC2)c2ncccc12	32%*
Cc1ccc(/C=C(\C#N)c2nc(-c3ccc([N+](=O)[O-])cc3)cs2)cc1	i
Cc1ccccc1CN1CCC(CN(CC2CCCO2)C(=O)c2ccc3[nH]ccc3c2)CC1 (stereo not drawn)	i
O=C(CN1N=NC2C(=O)N(c3ccc(F)cc3)C(=O)C21)Nc1cccc(F)c1 (stereo not drawn)	i
Cc1[nH]n(-c2ccccc2)c(=O)c1C=Nc1c(C)[nH]n(-c2ccccc2)c1=O	i
O=C(Nc1c(F)c(F)c(F)c(F)c1F)c1c(F)c(F)c(F)c(F)c1F	i
Cc1cc(C)nc(NS(=O)(=O)c2ccc(NC(=O)c3ccc(Br)cc3)cc2)n1	i
CCCCS(=O)(=O)/C=C\C1[C@@H]2C=C[C@@H](C2)[C@H]1S(=O)(=O)CCCC (stereo partly drawn)	i
COc1ccc(Cl)cc1C(=O)Nc1ccc(Nc2nc(C)cc(N(C)C)n2)cc1	33%*
COc1ccc2cc3cc(C(=O)NCCCN4CCN(Cc5ccccc5)CC4)oc3nc2c1	i
CC1=C(C(=O)Nc2ccccn2)C(c2ccccc2C)C2=C(CC(C)(C)CC2=O)N1 (stereo not drawn)	i
COc1cccc(-c2ccccc2NC(=O)C2CCN(Cc3cccc(C(C)=O)c3)CC2)c1	i
COc1ccc(N/C=C(\C#N)c2nc(-c3cc4cc([N+](=O)[O-])ccc4oc3=O)cs2)c(OC)c1	i
COc1cc([N+](=O)[O-])ccc1NC(=O)c1c(C)nn(-c2ccccc2)c1Cl	i
